Read-out in experiment [1]: sulfotransferase (SULT2A), SULT2A1 (gene 6822)
As to the kind of experiment: CLD_SULT2A_24hr: CellzDirect (CLD) Gene Expression Assay for sulfotransferase (SULT2A) at 24 hours (AID 2283694). The method in brief: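 mRNA is measured by qNPA: probe hybridisation, S1 nuclease digestion, chemiluminescence, in lysates from human primary hepatocytes harvested 24 h after daily dosing. Vehicle was 0.2% DMSO. Phase-contrast microscopy flagged cytotoxicity (yes/no).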

Read-out in experiment [2]: glucuronosyltransferase (UGT1A1), UGT1A1 (gene 54658)
Briefly: CLD_UGT1A1_24hr: CellzDirect (CLD) Gene Expression Assay for glucuronosyltransferase (UGT1A1) at 24 hours (AID 2283696). The method in brief: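 UGT1A1 transcript induction was measured by quantitative nuclease protection assay (chemiluminescence) in human hepatocyte cultures 24 h after daily fresh dosing, with 0.2% DMSO as vehicle and baseline.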

Read-out in experiment [3]: Cytochrome P450 3A4 (Homo sapiens) (UniProt P08684)
Briefly: CLD_CYP3A4_48hr: CellzDirect (CLD) Gene Expression Assay for xenobiotic metabolism (CYP3A4) at 48 hours (AID 2283698). The method, boiled down:
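CYP3A4 induction read by qNPA chemiluminescence after 48 h, with fresh dosing solutions on consecutive days, in cultured human hepatocytes (two donors). Vehicle 0.2% DMSO as baseline; microscopy-based cytotoxicity annotated yes/no alongside data.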

Read-out in experiment [4]: xenobiotic metabolism (CYP1A2), CYP1A2 (gene 1544)
As to the kind of experiment: CLD_CYP1A2_48hr: CellzDirect (CLD) Gene Expression Assay for xenobiotic metabolism (CYP1A2) at 48 hours (AID 2283703). The method in brief: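 Cytotoxicity was flagged yes/no from morphology, while CYP1A2 transcript induction was detected by qNPA chemiluminescence after a 48-hour exposure. Human primary hepatocyte cultures from separate donors received fresh dosing solutions daily over two days, with 0.2% DMSO as vehicle and baseline.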

Read-out in experiment [5]: alkyl and aryl transferase (GSTA2), GSTA2 (gene 2939)
Briefly: CLD_GSTA2_48hr: CellzDirect (CLD) Gene Expression Assay for alkyl and aryl transferase (GSTA2) at 48 hours (AID 2283708).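 Further: active means mRNA induction above DMSO vehicle baseline.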 The method, boiled down: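 GSTA2 mRNA quantified by qNPA chemiluminescence in human primary hepatocyte lysates after 48 h of daily fresh chemical dosing. Increases fitted against 0.2% DMSO vehicle baseline; cytotoxicity from morphology annotated yes/no.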

Read-out in experiment [6]: glucuronosyltransferase (UGT1A1), UGT1A1 (gene 54658)
Briefly: CLD_UGT1A1_48hr: CellzDirect (CLD) Gene Expression Assay for glucuronosyltransferase (UGT1A1) at 48 hours (AID 2283709).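 Further: actives increase expression relative to DMSO so potency refers to induction.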 The method, boiled down: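 Quantitative nuclease protection assay (chemiluminescent) for UGT1A1 mRNA at 48 h in human hepatocyte cultures from two donors, redosed daily with fresh solutions. Induction fitted relative to 0.2% DMSO; phase-contrast morphology annotated cytotoxicity.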

Read-out in experiment [7]: sulfotransferase (SULT2A), SULT2A1 (gene 6822)
Briefly: CLD_SULT2A_48hr: CellzDirect (CLD) Gene Expression Assay for sulfotransferase (SULT2A) at 48 hours (AID 2283710).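 Further: hits raise SULT2A1 transcript above the 0.2% DMSO vehicle baseline.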 The method in brief:
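SULT2A1 transcript measured by qNPA chemiluminescence in human primary hepatocyte cultures after 48 h, with fresh dosing solutions on two consecutive days; gain-of-signal fitting against 0.2% DMSO vehicle; cytotoxicity annotated from phase-contrast morphology.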

Read-out in experiment [8]: HMG-CoA synthase (HMGCS2), HMGCS2 (gene 3158)
As to the kind of experiment: CLD_HMGCS2_48hr: CellzDirect (CLD) Gene Expression Assay for HMG-CoA synthase (HMGCS2) at 48 hours (AID 2283711). The method, boiled down: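 mRNA induction read by qNPA chemiluminescence, 48 h after dosing. Cultured primary human liver cells (two donor preparations) received fresh compound daily over two days against 0.2% DMSO vehicle; morphology-based cytotoxicity noted alongside.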

Experiment [9] can be described thus: CLD_ACTIN_48hr: CellzDirect (CLD) Gene Expression Assay for Baseline Control (Actin) at 48 hours (AID 2283702). The method, boiled down:
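Background-control actin mRNA read by qNPA chemiluminescence at 48 h. Human hepatocyte cultures from two donors received fresh multi-concentration chemical doses daily for two days; 0.2% DMSO served as vehicle baseline.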

Read-out in experiment [10]: Broad substrate specificity ATP-binding cassette transporter ABCG2 (Homo sapiens) (UniProt Q9UNQ0)
As to the kind of experiment: CLD_ABCG2_48hr: CellzDirect (CLD) Gene Expression Assay for ABC Transporter (ABCG2) at 48 hours (AID 2283704). The method in brief:
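ABCG2 transcript measured at 48 h by quantitative nuclease protection (chemiluminescent) and fitted for increase relative to 0.2% DMSO. Hepatocyte cultures from separate donors got fresh compound daily over two days; morphology annotated cytotoxicity.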

Read-out in experiment [11]: xenobiotic metabolism (CYP1A1), CYP1A1 (gene 1543)
As to the kind of experiment: CLD_CYP1A1_48hr: CellzDirect (CLD) Gene Expression Assay for xenobiotic metabolism (CYP1A1) at 48 hours (AID 2283705). The method in brief:
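CYP1A1 transcript measured by quantitative nuclease protection (chemiluminescent) 48 h after two daily treatments of human hepatocyte cultures, versus 0.2% DMSO. Morphology-based cytotoxicity flags accompany data; two donor preparations used.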

Read-out in experiment [12]: organic anion transporter (SLCO1B1), SLCO1B1 (gene 10599)
Briefly: CLD_SLCO1B1_48hr: CellzDirect (CLD) Gene Expression Assay for organic anion transporter (SLCO1B1) at 48 hours (AID 2283707). The method in brief: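 SLCO1B1 transcript quantified by qNPA with chemiluminescent readout after 48 h of once-daily chemical exposure. Cultured human primary hepatocytes came from two donors, with 0.2% DMSO vehicle; positive-direction fitting against DMSO, cytotoxicity flagged by morphology.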

Experiment [13] is described as follows: Tanguay_ZF_120hpf_ActivityScore_legacy: (Legacy) Oregon State University Tanguay Lab 120 Hour Post-fertilization zebrafish Assay Score for Activity (AID 2283742). The method in brief:
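Dechorionated 5D embryos, one per well, static exposure 6–120 hpf, 28C, sealed and dark; final DMSO 0.64% (vol/vol). Brightfield binary scoring of mortality plus 18 endpoints; gain-of-signal fit versus DMSO baseline.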

Experiment [14] can be described thus: STM_H9_OrnithineISnorm_perc: Stemina devTOX quickPredict H9 human embryonic stem cell (hESC)-based Assay for Ornithine (ORN) Metabolite Biomarker, Normalized (AID 2283712; active means hit-call score of the fitted dose curve at least 0.9, where 1 is the maximum; inactive means score below 0.9;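 further: ornithine released into spent medium during last day measured by mass spectrometry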). The method, boiled down: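 Ornithine secreted by H9 hESCs after 72h compound treatment (daily media/compound renewal) was quantified in final-day media by UPLC-HRMS. Values are isotope-standard-normalized, expressed relative to 0.1% DMSO, fitted in positive direction.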

Read-out in experiment [15]: Cytochrome P450 2B6 (Homo sapiens) (UniProt P20813)
As to the kind of experiment: CLD_CYP2B6_48hr: CellzDirect (CLD) Gene Expression Assay for xenobiotic metabolism (CYP2B6) at 48 hours (AID 2283699).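 Further: actives raise transcript level above DMSO so potency reflects induction.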 The method in brief: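 CYP2B6 transcript induction, read by quantitative nuclease protection (S1 digestion, chemiluminescent detection) 48 h after dosing, is fitted upward against 0.2% DMSO. Cultured human liver primary cells, two donor preparations, received fresh chemical daily over multiple concentrations.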

Experiment [16] is described as follows: CEETOX_H295R_MTT_cell_viability: Viability Assessment in the CeeTox HT-H295R MTT Assay (AID 2283718; active means hit-call score of the fitted dose curve at least 0.9, where 1 is the maximum; inactive means score below 0.9). The method, boiled down: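 Human H295R adrenal cells, prestimulated 48 h with 10 uM forskolin, were exposed 48 h to chemicals in 0.1% DMSO. Viability was measured in the same wells by MTT (0.5 mg/ml, 4 h, 37 C), absorbance 570/650 nm, as percent of controls.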

A short description of experiment [17]: STM_H9_OrnCyssISnorm_ratio: Stemina devTOX quickPredict H9 human embryonic stem cell (hESC)-based Assay for Ornithine (ORN):Cystine (CYSS) Ratio (AID 2283714). The method in brief: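 UPLC-HRMS of spent media: ORN/CYSS ratio of internal-standard-normalized percentages, DMSO (0.1%) baseline. Pluripotent H9 hESCs, 72h exposure, daily re-dosing with fresh media; last 24h media collected.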

Read-out in experiment [18]: xenobiotic metabolism (CYP2C9), CYP2C9 (gene 1559)
As to the kind of experiment: CLD_CYP2C9_48hr: CellzDirect (CLD) Gene Expression Assay for xenobiotic metabolism (CYP1A2) at 48 hours (AID 2283701; active means hit-call score of the fitted dose curve at least 0.9, where 1 is the maximum; inactive means score below 0.9). The method, boiled down: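 mRNA level measured by quantitative nuclease protection (S1 digestion, chemiluminescent detection) in lysates of human primary hepatocytes exposed 48 h with daily re-dosing. Induction fitted positively versus 0.2% DMSO; morphology-based cytotoxicity flagged yes/no.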

Inconclusive results are not listed. Activity calls are given as the source filed them. How the source made its calls, unless noted: active means hit-call score of the fitted dose curve at least 0.9, where 1 is the maximum; inconclusive means response in the unintended direction; inactive means score below 0.9.

Chain of Cytochrome P450 3A4 (Homo sapiens) (P08684 whole entry, looked up): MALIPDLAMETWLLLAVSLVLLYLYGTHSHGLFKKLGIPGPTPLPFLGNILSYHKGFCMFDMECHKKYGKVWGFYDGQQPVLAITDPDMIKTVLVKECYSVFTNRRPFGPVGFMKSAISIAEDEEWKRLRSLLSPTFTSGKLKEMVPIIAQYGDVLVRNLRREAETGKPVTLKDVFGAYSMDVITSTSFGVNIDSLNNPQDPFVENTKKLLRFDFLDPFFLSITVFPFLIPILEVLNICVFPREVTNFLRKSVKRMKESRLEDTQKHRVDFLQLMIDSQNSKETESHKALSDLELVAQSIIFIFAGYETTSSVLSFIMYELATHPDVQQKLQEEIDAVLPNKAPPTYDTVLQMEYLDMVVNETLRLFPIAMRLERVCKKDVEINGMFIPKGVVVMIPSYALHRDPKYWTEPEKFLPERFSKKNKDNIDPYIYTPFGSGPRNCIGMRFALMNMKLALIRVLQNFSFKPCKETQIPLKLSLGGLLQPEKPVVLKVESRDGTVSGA
Chain of Broad substrate specificity ATP-binding cassette transporter ABCG2 (Homo sapiens) (Q9UNQ0 whole entry, looked up): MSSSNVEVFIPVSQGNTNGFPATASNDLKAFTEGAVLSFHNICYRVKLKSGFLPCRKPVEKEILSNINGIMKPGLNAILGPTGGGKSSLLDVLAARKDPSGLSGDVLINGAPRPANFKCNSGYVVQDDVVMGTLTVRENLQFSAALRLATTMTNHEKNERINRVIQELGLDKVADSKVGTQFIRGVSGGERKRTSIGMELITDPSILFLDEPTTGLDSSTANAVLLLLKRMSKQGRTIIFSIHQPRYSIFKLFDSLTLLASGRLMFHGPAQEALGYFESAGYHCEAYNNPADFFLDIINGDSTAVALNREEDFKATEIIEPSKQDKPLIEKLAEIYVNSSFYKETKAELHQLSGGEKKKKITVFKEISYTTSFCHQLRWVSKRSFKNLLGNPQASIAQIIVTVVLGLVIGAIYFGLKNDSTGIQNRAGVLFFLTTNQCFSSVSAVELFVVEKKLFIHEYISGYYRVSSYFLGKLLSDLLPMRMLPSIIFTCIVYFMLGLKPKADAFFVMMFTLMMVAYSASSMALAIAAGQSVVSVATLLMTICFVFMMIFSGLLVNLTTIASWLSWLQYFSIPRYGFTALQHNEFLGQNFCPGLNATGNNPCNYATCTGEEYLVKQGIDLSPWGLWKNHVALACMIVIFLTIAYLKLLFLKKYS

For `CCOP(=O)(OCC)Oc1nc(Cl)c(Cl)cc1Cl`, the compound was called inactive in experiment [1], in [2], in experiment [3], in [5], in [6] and in experiment [7]. Moreover, the call in experiment [8] was inactive. Moreover, the AC50 in experiment [4] is 4.58 µM (active).

On to `C=C(C)CN(CC)c1c([N+](=O)[O-])cc(C(F)(F)F)cc1[N+](=O)[O-]`, for which the call in experiment [1], in experiment [9], in experiment [10], in experiment [11], in experiment [12] and in [5] was inactive. For the same compound, the call in experiment [6], in experiment [7] and in [13] was inactive. In addition, the AC50 in [3] was 3.97 µM (active).

On to `Cc1cc(C)nc(Nc2ccccc2)n1`, for which the result in experiment [2], in [3], in experiment [6], in [7], in experiment [8] and in experiment [14] was inactive. Besides, the compound was classed as inactive in experiment [13].

Turning to `Cc1nc(N(C)C)nc(OC(=O)N(C)C)c1C`, the outcome in experiment [2], in experiment [3], in experiment [9], in [6] and in experiment [16] was inactive. Besides, in experiment [15], the AC50 is 5.26 µM (active).

`CCNP(=S)(OC)O/C(C)=C/C(=O)OC(C)C` (configuration not stated): the AC50 was 0.654 µM (active) in experiment [3], 1.04 µM (active) in experiment [6], 50 µM (active) in [14] and 72.6 µM (active) in experiment [17]. Besides, the compound was called inactive in experiment [7], in experiment [16] and in experiment [13].

Turning to `Clc1nc(Cl)nc(Nc2ccccc2Cl)n1`, the result in experiment [3], in experiment [9], in [4], in experiment [10], in experiment [12] and in experiment [5] was inactive. In addition, the call in experiment [6] and in experiment [16] was inactive.

In the case of `O=C(O)c1c(Cl)ccc2cc(Cl)cnc12`, the result in experiment [3], in [12], in experiment [5], in experiment [7] and in [8] was inactive. For the same compound, the AC50 in experiment [18] is 0.069 µM (active).

Take `CCOc1nc(C(Cl)(Cl)Cl)ns1`: the result in experiment [3], in [9], in experiment [6], in [8], in [16] and in experiment [13] was inactive. In addition, the results for the AC50 in experiment [14] and in experiment [17] were 0.11 µM (active) and 9.92 µM (active), respectively.

Regarding `CC(C)=CC1C(C(=O)OCc2coc(Cc3ccccc3)c2)C1(C)C` (configuration not stated), in experiment [15], the AC50 is 20 µM (active). Moreover, the result in experiment [10], in [12], in [5], in experiment [6] and in experiment [7] was inactive.

Regarding `CCCCOCN(C(=O)CCl)c1c(CC)cccc1CC`, the AC50 in [3] is 3.57 µM (active); in [4] it was 9.38 µM (active); in experiment [5], 20 µM (active). For the same compound, the result in experiment [9], in [6] and in experiment [7] was inactive.

One may read the AC50 as the concentration at which the activity in the assay is half-maximal.
